Shown is part of a subset that was picked to be rich in hits.
TDP1 cell CPT: qHTS for Inhibitors of human tyrosyl-DNA phosphodiesterase 1 (TDP1): qHTS in cells in presence of CPT. Potency, µM (doses to about 46.2 µM), inactives show top-dose activity change, negative = growth inhibition, hits mostly inhibitors. chicken DT40 Tdp1-/-;hTDP1 cells + 20 nM CPT, ATP luminescence, 48 h. AID 686979, 2013. 12% of 420,000 active; further: potency means the concentration at half of the fitted maximal effect; nearly all actives have a fitted effect of over 55% in size
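Chicken DT40 Tdp1-/- cells complemented with human TDP1, 400 cells/well, exposed to compounds plus 20 nM camptothecin for at least 48 h at 37 C; viability read as ATP content by CellTiter-Glo luminescence.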
IL1B secr inh: qHTS for Inhibitors of Inflammasome Signaling: IL-1-beta AlphaLISA Primary Screen; THP-1 LPS/ATP IL-1B secretion, AlphaLISA, 16 h; stronger effect = lower value; activity change, % at 57.5 µM; 4.7% of 360,000 active; AID 743279, 2014; in the data active means activity change below about -50%; inconclusive means mostly about -30% to -49%
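Secreted IL-1B measured by AlphaLISA bead assay after 16 h compound exposure of THP-1 cells; compounds (final up to 57.5 uM) added 1 h before LPS (250 ng/mL) and ATP (1.25 mM) stimulation; lower signal means less secretion.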
12-LOX inh: Primary qHTS assay for inhibitors of human arachidonate 12S-lipoxygenase (ALOX12): Round 2. Polyunsaturated fatty acid lipoxygenase ALOX12 (Homo sapiens), P18054. purified 12hLO, xylenol orange hydroperoxide absorbance. Potency, µM (titrated, usually from 108 µM), for inactives: at the highest dose activity change, negative = inhibition, hits mostly inhibitors. 1.1% of 580,000 active. AID 1671190, 2021; further: potency means the concentration at half of the fitted maximal effect
Target sequence (P18054 whole entry, looked up): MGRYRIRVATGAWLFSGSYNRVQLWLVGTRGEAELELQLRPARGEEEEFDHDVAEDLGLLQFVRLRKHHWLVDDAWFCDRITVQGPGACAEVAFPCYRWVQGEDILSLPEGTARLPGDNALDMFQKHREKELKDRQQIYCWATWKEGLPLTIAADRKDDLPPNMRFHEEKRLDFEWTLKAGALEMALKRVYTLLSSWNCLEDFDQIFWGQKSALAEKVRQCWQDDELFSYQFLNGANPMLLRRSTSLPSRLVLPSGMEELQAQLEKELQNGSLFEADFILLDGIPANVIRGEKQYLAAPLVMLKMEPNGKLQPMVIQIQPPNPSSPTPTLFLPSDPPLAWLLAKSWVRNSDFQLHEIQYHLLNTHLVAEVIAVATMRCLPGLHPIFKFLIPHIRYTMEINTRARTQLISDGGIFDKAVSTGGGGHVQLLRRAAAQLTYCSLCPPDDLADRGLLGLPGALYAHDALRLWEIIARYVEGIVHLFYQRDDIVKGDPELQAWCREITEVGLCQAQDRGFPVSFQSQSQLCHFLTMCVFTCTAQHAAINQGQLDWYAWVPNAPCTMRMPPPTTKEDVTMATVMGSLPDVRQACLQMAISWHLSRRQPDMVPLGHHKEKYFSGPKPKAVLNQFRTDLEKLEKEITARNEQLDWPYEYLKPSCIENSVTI
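Purified human 12hLO (150 nM final) in 25 mM Hepes, 0.01% Triton X-100, pH 7.0 was preincubated 15 min at room temperature with compound. Then 40 uM arachidonic acid was added, 30 min. Hydroperoxide was read by Fe-XO absorbance ratio 573/405 nm.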
TDP1 cell noCPT: qHTS for Inhibitors of human tyrosyl-DNA phosphodiesterase 1 (TDP1): qHTS in cells in absence of CPT; DT40 Tdp1-/- hTDP1 cells, no CPT, ATP luminescence, 48 h; Potency, µM (doses to about 46.2 µM), inactives show at the highest dose activity change, negative = growth inhibition, usual class: inhibitors; 15% of 420,000 active; further: potency means the concentration at half of the fitted maximal effect; nearly all actives have a fitted effect of over 55% in size
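A cellular qHTS used chicken DT40 cells lacking endogenous Tdp1 but carrying stably transfected human TDP1. Compounds were applied without camptothecin, and cell growth kinetics were judged by ATP-dependent luminescence after ≥48 hr.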
HT1080 IDH1KD tx: qHTS for induction of synthetic lethality in tumor cells producing 2HG: qHTS for the HT-1080-IDH1KD cell line; HT-1080 IDH1 knockdown viability, ATP luminescence, 48 h; Potency, µM (titrated, usually from 46.1 µM), for the others: top-dose activity, negative = toxicity, hits mostly cytotoxic; 2% of 360,000 active;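 further: potency means the concentration at half of the fitted maximal effect; 0% = DMSO wells and -100% = cell-free medium wells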
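After a 2 h attachment period, IDH1KD HT-1080 cells took pin-transferred compound for 48 h at 37 °C; ATP-based luminescence after 10 min room-temperature reagent incubation reported viability.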
HT1080NT lethal: qHTS for induction of synthetic lethality in tumor cells producing 2HG: qHTS for the HT-1080-NT fibrosarcoma cell line. Potency, µM (doses to about 46.1 µM), inactives show top-dose activity, negative = less viability, actives largely listed as cytotoxic. 1.6% of 360,000 active. HT-1080-NT fibrosarcoma viability, CellTiter-Glo ATP luminescence, 48 h. AID 686970, 2013;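 further: NT is the 2HG producing partner of a matched IDH1 knockdown line; potency means the concentration at half of the fitted maximal effect; 0% = DMSO-treated cells and -100% = media-only wells without cells; nearly all actives have a fitted effect of over 55% in size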
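Compounds were tested in concentration-response format on HT-1080-NT cells for 48 hours at 37 degrees C. Cell viability came from CellTiter-Glo luminescence; curves were classified by r2, response magnitude and activity.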
An asterisk follows results filed as active; i = inactive; u = inconclusive; x = no result shown; [ ] = another dose, or the depositor's remark. Unless noted, the call rests on the fitted dose curve; in most records, active means well fitted curve in the direction sought with a large enough effect; inconclusive means small, poorly fitted or top-dose-only effect, or another doubt; inactive means no such curve, though single readings can be large; an effect the other way counts as inactive or inconclusive. Unless noted, on the % scale 0 is the no-effect control and ±100 the full control effect.

SMILES	TDP1 cell CPT	IL1B secr inh	12-LOX inh	TDP1 cell noCPT	HT1080 IDH1KD tx	HT1080NT lethal
CCN1C(=O)C2(CCN(S(=O)(=O)c3ccc4c(c3)CCCC4)CC2)c2ccccc21	x	x	6%	x	x	x
CC(C)[C@@H]1Cc2[nH]c(=S)[nH]c(=O)c2[C@H](CCc2ccccc2)O1	u	21	45µM*	u	-10%	-4%
CC(C)c1nc2nccc(-c3ccc(F)cc3)n2n1	x	x	22%	x	x	x
CCCCC(=O)Nc1sc(C(=O)N(CC)CC)c(C)c1C(=O)OC	u	0	35µM*	18µM*	-4%	0%
O=C(Nc1ccccc1O)c1nc(Cl)ccc1Cl	7%	61	0%	0%	-16%	-14%
CCc1ccccc1N1C(=O)N(Cc2cccc(Cl)c2)c2ccccc2S1(=O)=O	u	x	-16%	u	x	x
Cc1nn(CC(=O)NCc2cccs2)c(=O)c2nn(-c3ccccc3)c(C)c12	11%	-4	-3%	11%	10%	2%
Cc1ccc2nc(N/N=C/c3ccccc3C#N)nc(-c3ccccc3)c2c1	u	-73*	0%	23µM*	-6%	1%
CC(C)Sc1ncc(Cl)c(C(=O)Nc2ccc(S(=O)(=O)Nc3ncccn3)cc2)n1	u	x	-3%	-16%	x	x
C[C@]12CCC(=O)C=C1CCC1C2C(O)C[C@]2(C)C1CC[C@]2(O)C(=O)COC(=O)CCC(=O)O (stereo partly specified)	4%	x	x	-7%	x	x
COc1cccc(Nc2nc(-c3sc(NC(=O)c4ccco4)nc3C)cs2)c1	u	-18	6.3µM*	23µM*	-11%	-15%
COc1cccc(CN2CCOC[C@H](O)C2)c1	x	x	63%[176 µM]	x	x	x
CCC(=O)c1ccc(OCc2cccc(C#N)c2)cc1	x	x	12%	x	x	x
Cc1cccc(Nc2ncnc3ccc(Br)cc23)c1	u	-51*	2%	u	-20%	-12%
C=CCNc1nc(N2CCCCC2)c(C#N)c2c1CN(Cc1ccccc1)CC2	23µM*	-6	-10%	23µM*	u	u
CCCCCCCCCCC(C)(C)C(=O)Nc1c(OC)cc(OC)cc1OC	10µM*	x	0%	10µM*	x	x
Cc1ccc(Nc2c(-c3ccco3)nc3nc(C)cc(C)n23)cc1	u	5	u	u	-16%	-10%
Cc1ccccc1NC(=O)c1c(C)oc2ccc(O)c(CN3CCCCCC3)c12	23µM*	x	-23%	21µM*	x	x
COC(=O)c1ccc(CNC(=O)C(Cc2ccccc2)NC(=O)c2ccccc2)cc1 (stereo unspecified)	-23%	30	u	u	-1%	2%
CCOC(=O)C1=C(Nc2ccc(OC)cc2)C(N)=NC1=N	3.7µM*	59	1%	1.3µM*	5.2µM*	2.3µM*
COc1c(C)cccc1C(=O)Nc1ccc(N2CCN(C(=O)c3ccccc3C)CC2)cc1	16µM*	-106*	i	15µM*	-17%	6%
Cc1nnc(NC(=O)CCS(=O)(=O)Cc2ccccc2)s1	10µM*	-1	u	u	0%	23%
O=C(Nc1ccccc1)C1=C[C@H](c2ccc3c(c2)OCO3)C[C@H](OCCCCO)O1	26µM*	-15	u	u	7%	22%
CC(C)N(C(=O)[C@H]1C[C@H](CC(=O)NCCCN(C)C)C(=O)N2CCc3c([nH]c4ccc(Cl)cc34)[C@]12C)C(C)C	u	-25	5%	15µM*	u	-20%
CC(C)N(C(=O)CSc1nc2ccccc2n1Cc1ccccc1F)C(C)C	16µM*	-10	-8%	16µM*	-29%	2%
SMILES	TDP1 cell CPT	IL1B secr inh	12-LOX inh	TDP1 cell noCPT	HT1080 IDH1KD tx	HT1080NT lethal
O=C(Nc1ccccc1)Nc1nc(-c2ccc(Cl)cc2)cs1	u	-16	0%	u	u	19%
COc1ccc(C(=O)/C=C/C(=O)N(Cc2ccccc2OC)C(C(=O)NC2CCCCC2)c2ccncc2)c(O)c1 (stereo unspecified)	u	-78*	-8%	21µM*	u	u
COc1cc(/C=C(\CCC(=O)O)c2nc3ccccc3s2)ccc1OCC(=O)Nc1c(Cl)cccc1Cl	16µM*	0	3%	u	6%	4%[9.24 µM]
c1ccc(-c2cn3c4c(sc3n2)CCCC4)cc1	u	-17	-13%	u	u	11µM*
CN(C(=O)CCc1ncc(-c2ccc(F)cc2)o1)C1CCS(=O)(=O)C1 (stereo unspecified)	x	x	0%	x	x	x
CCOC(=O)c1c(C)n(C)c2ccc(OC(=O)c3ccoc3)cc12	3%	-7	-19%	-5%	0%	u
COc1cccc(CNC(=O)c2ccc3nc(-c4ccccc4)c(-c4ccccc4)nc3c2)c1OC	23µM*	x	3%	u	x	x
O=C(CNc1ccc(F)c(C(F)(F)F)c1)N1CCNC1=O	x	x	-27%	x	x	x
O=c1c2ccccc2sn1-c1ccccc1	2.6µM*	-101*	0.56µM*	2.9µM*	16µM*	u
CCC(C)Oc1ccc(C2CC(=O)NC3=C2C(=O)CCC3)cc1 (stereo unspecified)	x	x	-8%	x	x	x
COc1ccc(/C=N/Nc2cc(C)nc3c(C)cccc23)cc1	u	u	u	21µM*	u	u
CCOC(=O)COc1ccccc1/C=C1\NC(=O)NC1=O	9%	-91*	-15%	8%	25%	4%
COC(=O)c1cc(NC(=O)CN(c2ccccc2OC)S(=O)(=O)c2ccccc2)ccc1Cl	u	-22	7%	u	-16%	-25%
COc1cccc(C2CC(=O)Nc3c2c(=O)nc(SC)n3C)c1OC (stereo unspecified)	x	x	-6%	x	x	x
O=C1C=CC(=O)N1c1cccc(-c2ccccc2)c1	0.65µM*	-65*	u	0.73µM*	u	21µM*

High-throughput results (PubChem)
